Our source for the ATP content values is the supplement of paper PMC4206467.

The subject of this assay is Perkinsus marinus PRA240. The experiment in a line: ATP content (proliferation) relative to DMSO control; higher = more parasite growth (less inhibition). The conditions noted are these: 20 µM; 4 days. As for the experimental part: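 Perkinsus marinus PRA240 trophozoites (2-5x10^6 cells/ml, 100 µl, 96-well) were exposed once to MMV Malaria Box compounds at 20 µM (0.1% DMSO) in triplicate. ATP content (ATPlite bioluminescence) was read at day 4 post-exposure and normalised to DMSO + cells control wells (100% activity). Compounds were identified by joining plate and well to the Malaria Box list.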
With `COc1cc(C(=O)Nc2nc3c(cc4c5c(cccc53)CC4)s2)cc(OC)c1OC`, the ATP content worked out at 89.8%.
Turning to `CCN(CC)CCNc1ncnc2c1[nH]c1ccc(Br)cc12`, the ATP content amounted to 141%.
Next, `CC(C)(C)c1ccc(C(=O)Nc2nc3ccccc3s2)cc1`: 57%; `O=C(Nc1ccc(Cl)cc1C(=O)Nc1ccncc1)c1ccc(Cl)cc1Cl`: 103%; `Cc1ccc(-c2cc(C(=O)Nc3ccc(S(=O)(=O)N4CCCCC4)cc3)[nH]n2)c(O)c1`: 104%.
The value for `Oc1ccc2ccccc2c1CNc1nc2ccccc2[nH]1` was 65.9%; that for `COc1ccc(CCN2CCC(CN(C)Cc3cnn(-c4ccccc4)c3)CC2)cc1` was 110%.
The value for `COc1cc(-c2nc(-c3ccccc3)c(-c3ccccc3)[nH]2)cc(OC)c1O` was 61.1%; that for `O=c1cc(NC2CCN(CCCc3ccccc3)CC2)c2cc(Cl)ccc2o1` was 167%.
With `COc1ccc(C2c3ccc4ccccc4c3Oc3ncn(CCCn4ccnc4)c(=N)c32)cc1OC` (stereo not given), the ATP content came out at 121%.
Next, `COc1ccc(CNC2CCN(c3ccc(NC(=O)c4cccc(Cl)c4)cc3)CC2)cc1OC`: 102%; `CCOc1ccc2nc(C)cc(Nc3ccc(Br)cc3)c2c1`: 3.75%; `O=C(Nc1ccc(-c2nc3ccccc3[nH]2)cc1)c1ccc(Cl)c(Cl)c1`: 97.8%.
Next, `Cc1cc(C)c2nc(N3CCC(C(=O)NCCCN4CCC(N5CCCCC5)CC4)CC3)sc2c1`: 135%.
Next, `O=C(NC1CCN(Cc2ccccc2)CC1)c1cc(-c2ccncc2)nc2ccc(Cl)cc12`: 172%; `O=C(NCC1Cc2cccc(-c3ccncc3)c2O1)c1csc2c1CCCC2` (stereo not given): 114%; `COCCNC(=O)c1ccc(OC2CCN(Cc3ccc(F)c(F)c3)CC2)c(Cl)c1`: 86.4%.
The compound `COc1ccc2sc(N(Cc3cccnc3)C(=O)c3ccc(C#N)cc3)nc2c1` had an ATP content of 111%.
The value for `Cc1cccc(-n2ncc3c(=O)[nH]c(-n4nc(C)cc4NC(=O)c4cc5ccccc5o4)nc32)c1` was 19%; that for `CCC(O)c1ccc(Br)cc1NC(=O)c1cccc(Cl)c1` (stereo not given) was 127%.
`c1ccc(-c2ccc(-c3nc4ccccc4[nH]3)cc2)cc1` yielded an ATP content of 16.5%.
The value for `Cc1ccc(Cl)cc1N1CCN(CCCNC(=O)C2CCN(c3nc4ccccc4[nH]3)CC2)CC1` was 87.1%; that for `O=C(Nc1ccsc1C(=O)NC1CCCCC1)c1ccc(F)cc1` was 90%.
Next, `Nc1ccn(C2O[C@H](CO)[C@@H](O)[C@H]2O)c(=O)n1` (stereo not given in full): 132%; `CCOc1c(Br)cc(C2C(C(=O)OC)=CN(C)C=C2C(=O)OC)cc1OC`: 123%; `COc1ccc2nc(C)cc(Nc3ccc(Cl)cc3)c2c1`: 103%.
Consider `CCCc1c(C)nc2ccc(Br)cc2c1O`, for which the ATP content is 58.8%.
`Cc1ccc(CN2CCC(C(=O)Nc3ccc(-c4cc5ccccc5[nH]4)cc3)CC2)o1` yielded an ATP content of 83.4%.
The value for `FC(F)(F)c1cccc(Nc2nc(-c3ccccc3)nc3ncccc23)c1` was 108%.
The value for `COc1ccccc1N1C(=N)SC(=Cc2ccc(OCc3ccccc3F)cc2)C1=O` was 57.5%; that for `CCCCc1ccc(NS(=O)(=O)c2cc3c4c(c2)CCN4C(=O)CC3)cc1` was 115%; that for `CCCCCCn1c(=N)n(CC(O)COc2cccc(C)c2)c2ccccc21` (stereo not given) was 96.7%.
Next, `CCN(CC)c1ccc(NC(=O)c2cccs2)cc1`: 64%.
`Oc1c(CN2CCN(c3ccccc3F)CC2)cc(Br)c2cccnc12` came in with an ATP content of 105%.
The value for `CC(C)(C)C(=O)Nc1ccc(C(=O)Nc2cccc(-c3nc4ccccc4[nH]3)c2)cc1` was 67.7%.
Next, `O=C(Nc1ccc(Cl)cc1)N1CCN(c2ccc3nncn3n2)CC1`: 124%; `Cn1c(=O)c2cc(C(=O)NCCCN3CCCCCC3)sc2c2ccccc21`: 86.3%; `CCOc1ccccc1NC(=O)CN1CCN(C(=O)c2ccco2)CC1`: 66.6%.
`CC(C)(C)CC(C)(C)NCC(O)COc1ccc(Cl)cc1Cl` (stereo not given) had an ATP content of 123%.
As to `COc1cc(-c2nc(-c3ccc(Sc4ccccc4)cc3)c(-c3ccccc3)[nH]2)cc(OC)c1O`, the ATP content came to 78.3%.
